From PubChem BioAssay
TDP1 block – blocks human tyrosyl-DNA phosphodiesterase 1; Q9NUW8; recombinant TDP1, AlphaScreen DNA substrate cleavage; Potency, µM (titrated, usually from 130 µM), actives largely listed as inhibitors; 0.28% of 350,000 active; AID 485290; note: nearly all actives have a fitted effect of over 40% in size
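AlphaScreen read-out: signal falls as enzyme removes the 3' tyrosine-FITC from a 5'-biotinylated DNA oligo (15 nM, 5 min, RT). Enzyme was E. coli-made recombinant Tdp1 at 1 nM, exposed to compound for 15 min beforehand; beads 10 ug/ml, 10 min.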
RORg inh – ROR gamma (mouse) transcription inhibition; Drosophila S2 Gal4-RORgamma UAS-luciferase reporter, 20 h; Potency, µM (titrated, usually from 53.6 µM), actives largely listed as inhibitors; 5.4% of 310,000 active; note: nearly all actives have a fitted effect of over 60% in size
Target sequence (P51450 whole entry, looked up, the tested form may be a part): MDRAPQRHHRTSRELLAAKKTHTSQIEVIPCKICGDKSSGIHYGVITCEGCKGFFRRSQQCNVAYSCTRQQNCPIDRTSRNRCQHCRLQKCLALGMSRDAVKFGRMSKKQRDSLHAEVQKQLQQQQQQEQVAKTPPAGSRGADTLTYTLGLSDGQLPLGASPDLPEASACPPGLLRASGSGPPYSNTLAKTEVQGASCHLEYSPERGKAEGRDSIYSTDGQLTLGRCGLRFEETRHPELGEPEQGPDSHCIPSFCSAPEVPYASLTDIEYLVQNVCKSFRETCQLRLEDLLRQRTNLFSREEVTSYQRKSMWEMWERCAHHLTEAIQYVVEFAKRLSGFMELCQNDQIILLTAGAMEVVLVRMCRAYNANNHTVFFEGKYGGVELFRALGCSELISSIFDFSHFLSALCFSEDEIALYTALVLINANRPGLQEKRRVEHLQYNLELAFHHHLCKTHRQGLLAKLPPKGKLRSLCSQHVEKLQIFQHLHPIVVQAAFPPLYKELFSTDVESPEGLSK
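Drosophila Schneider cells stably carrying a metallothionein-driven Gal4 DBD–ROR gamma fusion and a UAS-Photinus luciferase reporter were exposed to compound for 1 hr, then induced with copper sulfate (700 uM final) for 20 hr at ambient temperature before luminescence reading.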
TDP1 cell noCPT – qHTS for Inhibitors of human tyrosyl-DNA phosphodiesterase 1 (TDP1): qHTS in cells in absence of CPT; DT40 Tdp1-/- hTDP1 cells, no CPT, ATP luminescence, 48 h; Potency, µM (highest dose often 46.2 µM), most hits filed as inhibitors; 15% of 420,000 active; note: nearly all actives have a fitted effect of over 55% in size
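A cellular qHTS used chicken DT40 cells lacking endogenous Tdp1 but carrying stably transfected human TDP1. Compounds were applied without camptothecin, and cell growth kinetics were judged by ATP-dependent luminescence after ≥48 hr.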
VP16 counter – inhibits Gal4-VP16 luciferase reporter, ROR gamma counter-screen; 3.5% of 310,000 active; Potency, µM (highest dose often 53.6 µM), hits mostly inhibitors; Drosophila S2 Gal4-VP16 UAS-luciferase, luminescence, 20 h;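 note: Gal4-VP16 expression switched on by copper sulfate through the metallothionein promoter; nearly all actives have a fitted effect of over 50% in size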
TDP1 cell CPT – growth inhibition of DT40 Tdp1-/-;hTDP1 cells with camptothecin (screen for TDP1 inhibitors); chicken DT40 Tdp1-/-;hTDP1 cells + 20 nM CPT, ATP luminescence, 48 h; 12% of 420,000 active; Potency, µM (series often up to 46.2 µM), actives largely listed as inhibitors; note: nearly all actives have a fitted effect of over 55% in size
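Chicken DT40 Tdp1-/- cells stably complemented with human TDP1 were seeded at 400 cells/well in medium containing 20 nM camptothecin, exposed to pin-transferred compounds, and grown at 37 °C for at least 48 hr. Viability was read as ATP luminescence.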
Each line names hits and unclear results; the compound was inactive in the other large screens. In the library only some 19% were active in any assay of this set; here they are far more common. Calls come from the whole dose curve; as a rule, active = well fitted curve in the direction sought with a large enough effect; inconclusive = small, poorly fitted or top-dose-only effect, or another doubt; inactive = no such curve, though single readings can be large; an effect the other way counts as inactive or inconclusive.

N#Cc1c(N)nc2c3c(sc(=N)c2c1N)NC(=O)CC3c1ccccc1 (configuration not stated)	TDP1 cell noCPT inconclusive
CC(c1nc2ccccc2[nH]1)n1c(-c2ccncc2)nc2ccccc21 (configuration not stated)	none (no result: TDP1 block, RORg inh, VP16 counter)
O=c1c2ccccc2sn1-c1ccccc1F	TDP1 cell noCPT 2.9µM, TDP1 cell CPT 2.6µM (no result: TDP1 block, RORg inh, VP16 counter)
COc1ccccc1NC(=O)c1ccc(-c2nn(C)c(=O)c3ccccc23)cc1	TDP1 cell noCPT 21µM, TDP1 cell CPT inconclusive
CC(=O)Oc1ccc(C)cc1	none
CCOC(=O)c1[nH]c2c(c1C)C(=O)CC(c1ccc(OCC)c(OC)c1)C2 (configuration not stated)	TDP1 cell noCPT inconclusive
CCOc1ccc2[nH]cc(C(=O)NCCc3ccccc3)c(=O)c2c1	TDP1 cell noCPT inconclusive, TDP1 cell CPT inconclusive (no result: TDP1 block)
COc1ccc(NS(=O)(=O)c2cccc(NC(=O)c3ccc(Cl)nc3)c2)cc1	RORg inh inconclusive, TDP1 cell noCPT 3.26µM, VP16 counter 2.82µM, TDP1 cell CPT 1.16µM
CCOc1ccc(NS(=O)(=O)c2ccc3[nH]cc(C(=O)NC(C)CC)c(=O)c3c2)cc1 (configuration not stated)	TDP1 cell noCPT 21µM, TDP1 cell CPT inconclusive
C=CCn1c(SCc2ccc([N+](=O)[O-])cc2)nnc1C(C)NC(=O)c1ccccc1 (configuration not stated)	TDP1 cell CPT inconclusive
CN1C(=O)/C(=C/c2ccccc2OCc2ccccc2F)NC1=S	RORg inh 1.6µM
CC(NC(=O)/C(C#N)=C/c1cn(-c2ccccc2)nc1-c1ccc(F)cc1)c1ccccc1 (configuration not stated)	TDP1 cell noCPT inconclusive
C[n+]1ccc(/C=C/c2ccc(F)cc2)c2ccccc21	TDP1 cell noCPT 13µM, TDP1 cell CPT 8.9µM (no result: TDP1 block, RORg inh, VP16 counter)
Nc1c(NCCC2=CCCCC2)c(=O)[nH]c(=O)n1Cc1ccccc1	TDP1 cell noCPT 6.5µM, VP16 counter inconclusive, TDP1 cell CPT 26µM
O=C1ON=C(c2cccc([N+](=O)[O-])c2)/C1=C/c1ccc(O)cc1	TDP1 cell noCPT 13µM, TDP1 cell CPT 12µM
CCCCCCn1c(=O)n2n(c1=O)[C@@H]1CN(S(=O)(=O)c3ccc(C)cc3)C[C@]1(O)[C@@H](OC(=O)NC1CC1)C2	TDP1 cell noCPT 16µM, TDP1 cell CPT inconclusive (no result: TDP1 block, RORg inh, VP16 counter)
COc1cccc(N2CCN(C(=S)Nc3ccccc3)CC2)c1	VP16 counter inconclusive (no result: TDP1 block)
CCOC(=O)c1cnc2c(C)cccc2c1NCCc1ccc(OC)c(OC)c1	TDP1 cell noCPT 23µM, TDP1 cell CPT 16µM
Cc1ccc(S(=O)(=O)N2CCCC2)cc1C(=O)NC1CCCCC1	TDP1 cell noCPT inconclusive (no result: RORg inh, VP16 counter)
COC(=O)c1[nH]c2c(c1C)C(=O)CC(c1cccc(OC)c1)C2 (configuration not stated)	TDP1 cell noCPT 1.3µM, TDP1 cell CPT 1.5µM (no result: TDP1 block)
CNC(=O)/C(C#N)=C/c1ccc(-c2ccccc2[N+](=O)[O-])o1	none
O=C(CNC(=O)c1ccccc1Br)N/N=C/c1cccnc1	none
Cc1ccc(-c2nnn3c2nc(NCCc2ccc(S(N)(=O)=O)cc2)c2ccccc23)cc1	TDP1 cell noCPT inconclusive, VP16 counter inconclusive
Cc1nn(CCC(=O)NNC(=S)Nc2ccc(F)cc2)c(C)c1[N+](=O)[O-]	none
COc1ccc(-c2cnn3c(N)c(S(=O)(=O)c4ccccc4)cnc23)cc1	RORg inh 2.82µM, TDP1 cell noCPT inconclusive, VP16 counter 5.62µM, TDP1 cell CPT inconclusive
CCCCCCC(=O)Nc1nnc(CC)s1	none
COc1ccc(NC(=O)c2ccc(-c3nn(C)c(=O)c4ccccc34)cc2)cc1	none
Cc1ccc(S(=O)(=O)N2CCC(=O)N(C(COCc3ccccc3)C(C)C)CC2)cc1 (configuration not stated)	TDP1 cell noCPT inconclusive, TDP1 cell CPT inconclusive
COC(=O)c1cc(=O)n(Cc2ccc(OC)c(OC)c2)c(=Nc2ccc(F)cc2)s1	RORg inh inconclusive, TDP1 cell noCPT 14.6µM, VP16 counter inconclusive, TDP1 cell CPT 16.4µM
Cc1nnc2n1N=CC=C(C(C)(C)C)S2	none
CC1Cc2cc(S(=O)(=O)N3CCN(c4ccccc4F)CC3)ccc2N1C(=O)C1CC1 (configuration not stated)	TDP1 cell noCPT 23µM, TDP1 cell CPT inconclusive
